Screens from PubChem.
Pin1 inh: qHTS Assay to Find Inhibitors of Pin1 | Peptidyl-prolyl cis-trans isomerase NIMA-interacting 1 (Homo sapiens), Q13526 | Pin1 FP peptide displacement, HiFluor488, 10 min | Potency, µM (highest dose often 115 µM), inactives show at the top dose activity, negative = inhibition, hits mostly inhibitors | 0.009% of 390,000 active | AID 504891, 2011; active means well fitted inhibition curve with a large enough effect in the polarisation, with a control signal flat, not every such curve was filed as active; inconclusive means small, poorly fitted or top-dose-only effect, or effect the other way, or a change in a side signal; inactive means no such curve, though single readings can be large or run the other way; the % refers to the polarisation; further: potency means the concentration at half of the fitted maximal effect; on the % scale 0 is the no-effect control and ±100 the full control effect
Target sequence (Q13526 whole entry, looked up): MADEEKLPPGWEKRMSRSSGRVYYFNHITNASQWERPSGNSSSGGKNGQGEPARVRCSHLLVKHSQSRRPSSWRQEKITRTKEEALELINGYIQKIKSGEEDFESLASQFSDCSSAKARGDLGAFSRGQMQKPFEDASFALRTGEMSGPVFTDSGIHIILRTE
a7 integrin act: qHTS for Activators of Integrin-Mediated Alleviation for Muscular Dystrophy; alpha7betagal myoblasts, beta-gal FDG fluorescence, 48 h; Potency, µM (series often up to 38.3 µM), for inactives: top-dose activation, usual class: activators; 0.064% of 350,000 active; AID 624291, 2012;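 further: potency means the concentration at half of the fitted maximal effect; 100% = response of the positive control SU9516; nearly all actives have a fitted effect of over 60% in size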
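alpha7betagal+/- myoblasts (passage 13, 250/well) treated 48 h at 37C with compounds at 1:260 dilution of DMSO stock. Lysed, then beta-galactosidase activity read as FDG fluorescence (ex 480/em 540) after 30 min, with pre-read for autofluorescence.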
PKM2 activator: qHTS Assay for Activators of Human Muscle isoform 2 Pyruvate Kinase | AID 1631, 2009 | Potency, µM (top dose mostly 57.5 µM), for inactives: top-dose activation, hits mostly activators | Pyruvate kinase PKM (Homo sapiens), P14618 | 0.34% of 260,000 active | purified PKM2, Kinase-Glo ATP luminescence, activation; response scale: 0% is enzyme alone, no compound; further: potency means the concentration at half of the fitted maximal effect; on the % scale 0 is the no-effect control and ±100 the full control effect; nearly all actives have a fitted effect of over 55% in size
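hPK-M2, >95% pure; 0.1 mM ADP / 0.5 mM PEP final; imidazole pH7.2 buffer w/ 7 mM MgCl2, 50 mM KCl; 1 h RT; Kinase-Glo lum. Intermediate enzyme activity for dual inhibitor/activator qHTS.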
USP2a block: qHTS Assay for Inhibitors of Ubiquitin-specific Protease USP2a Using CHOP2 as the Reporter; Ubiquitin carboxyl-terminal hydrolase 2 (Homo sapiens), O75604; USP2 core, Ub-CHOP2 coupled fluorogenic reporter, 485/531; Potency, µM (top dose mostly 38.3 µM), inactives show at the highest dose activity change, negative = inhibition, hits mostly inhibitors; 0.01% of 330,000 active;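 further: potency means the concentration at half of the fitted maximal effect; plate controls were DMSO wells for no effect and full inhibition by NEM control for full effect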
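Cell-free coupled assay: 10nM USP2 core preincubated 30min RT with compound in Tris-HCl pH 8.0/CaCl2/CHAPS buffer, then 25nM Ub-CHOP2 and 25nM reporter substrate; fluorescence (Ex 485/Em 531) read after 60min RT, normalized to NEM inhibition, concentration-response curves fitted.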
IL-2 act: qHTS of IL-2 Activators | IL-2 activation reporter assay, cell-based qHTS; stimulated with anti-CD3/CD4/CD28 beads; in transgenic mouse T cells | activation, % (series mostly up to about 46 µM) | 0.065% of 360,000 active | AID 652025, 2013; in the data active means activation above about 50%; inconclusive means mostly about 30% to 49%; further: 0% is about no effect
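Screening format: compound pinned onto unstimulated transgenic mouse T cells, 60 min incubation, then anti-CD3/anti-CD4/anti-CD28 bead stimulation for 18 hours at 37 degrees C, followed by EGFP and DsRed detection.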
ClpP mod: qHTS Assay for Activators of ClpP | ATP-dependent Clp protease proteolytic subunit (Bacillus subtilis (strain 168)), P80244 | purified B. subtilis ClpP, FRET peptide cleavage, 20 min | Potency, µM (doses to about 57.5 µM), for the others: at the highest dose activity change, negative = active | 1.9% of 340,000 active | AID 651965, 2013; active means well fitted falling curve with a large enough effect; inconclusive means small, poorly fitted or top-dose-only effect; inactive means no such curve, though single readings can be large or run the other way; further: potency means the concentration at half of the fitted maximal effect; the source files actives as falling curves though it sought activators and does not explain the sign; nearly all actives have a fitted effect of over 65% in size
Target sequence (P80244 whole entry, looked up): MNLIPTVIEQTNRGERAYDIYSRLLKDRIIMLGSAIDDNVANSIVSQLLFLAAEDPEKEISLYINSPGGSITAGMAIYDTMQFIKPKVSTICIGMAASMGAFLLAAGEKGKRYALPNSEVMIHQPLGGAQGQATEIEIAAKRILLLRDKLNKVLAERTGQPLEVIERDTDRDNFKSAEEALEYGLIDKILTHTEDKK
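Purified B. subtilis ClpP, 10 microg/mL final in Tris/HCl pH8 with KCl, BSA, glycerol and Tween-20, cleaved an Abz/nitrotyrosine-quenched decapeptide. Fluorescence (ex 320, em 430) was read at 0 and 20 min at room temperature. Delta was normalized to 5.8 microM ADEP and DMSO/no-enzyme controls.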
* marks the source's active call; other numbers are inactive results; [ ] = dose if it differs, or a comment. Sampled rows, rich in hits. Any-hit rate of the full collection: about 1.9%. Unless noted, the call rests on the fitted dose curve; in most records, active means well fitted curve in the direction sought with a large enough effect; inconclusive means small, poorly fitted or top-dose-only effect, or another doubt; inactive means no such curve, though single readings can be large; an effect the other way counts as inactive or inconclusive.

`COc1ccc(C2=Nn3c(nnc3-c3ccc(OC)cc3OC)SC2)c(OC)c1` gave Pin1 inh -4.1%.
`O=S(=O)(NCC1CCN(S(=O)(=O)c2ccccc2)CC1)c1ccccc1` gave Pin1 inh 0.3%, a7 integrin act -3.9%, PKM2 activator 2.82µM*, USP2a block 0.8%, IL-2 act -1.2 and ClpP mod -1.3%.
`CCCc1c(C)[nH]c2nc3ccccc3n2c1=O` gave Pin1 inh 9.2%, a7 integrin act -9.0%, USP2a block 2.0%, IL-2 act -0.5 and ClpP mod 1.6%.
For COc1cc(-c2nc(-c3ccccc3)c(-c3cccs3)[nH]2)cc(OC)c1OC the results were Pin1 inh 30.7%, a7 integrin act 4.0%, PKM2 activator 1.8%, USP2a block -0.9%, IL-2 act -2.1 and ClpP mod 31.6µM*.
CCOC(=O)c1nn(-c2ccc(OC)cc2)c(=O)c2c(NC(=O)Cc3ccccc3)scc12 was read as Pin1 inh 2.7%.
`CCC1CC=CC2C1C(=O)N(Cc1ccccc1)C2c1ccc2ccccc2c1` (stereo unspecified) gave Pin1 inh 0.7%.
COc1ccc(C2Nc3ccccc3C(=O)N2Cc2ccccc2)cc1Oc1ccc(NC(C)=O)cc1 (stereo unspecified) was read as Pin1 inh 13.3%.
Screening O=C(OCC#CCSc1nnc(-c2cccc3ccccc23)o1)c1ccc(F)nc1 returned Pin1 inh 9.5%.
For O=C(CN1CCc2ccccc2C1)Nc1ccccc1C(F)(F)F the results were Pin1 inh -1.6%, a7 integrin act -43.6%, PKM2 activator 1.4%, USP2a block -5.7%, IL-2 act 0.0 and ClpP mod 31.6µM*.
`c1ccc(-c2cc3c(-n4cccc4)ncnc3o2)cc1` gave Pin1 inh 16.9%, a7 integrin act -13.2%, PKM2 activator 5.0%, USP2a block -5.2%, IL-2 act 0.4 and ClpP mod 28.2µM*.
`C/C(=N\NC(=O)c1c(Cl)c(C)nn1C)c1ccc(NC(=O)COc2ccc(Cl)cc2C)cc1` gave Pin1 inh -8.3%, a7 integrin act -3.4%, PKM2 activator -14.5%, USP2a block 0.4%, IL-2 act 0.1 and ClpP mod 25.1µM*.
CCOc1ccc(S(=O)(=O)N2CCc3ccccc3C2)cc1 was read as Pin1 inh -0.1%, a7 integrin act 1.1%, PKM2 activator 15.8%, USP2a block -11.5%, IL-2 act -0.6 and ClpP mod -0.4%.
Screening Nc1ccc(-c2nc3ccccc3[nH]2)cc1 returned Pin1 inh 2.3%, a7 integrin act -14.2%, PKM2 activator -21.9%, USP2a block 4.2%, IL-2 act -1.0 and ClpP mod 5.0%.
For CS(=O)(=O)N(CC(=O)N/N=C/c1cccc2c1OCCO2)c1ccccc1Br the results were Pin1 inh 6.0%, a7 integrin act 22.8%, PKM2 activator 12.9%, USP2a block 0.9%, IL-2 act 0.2 and ClpP mod inconclusive.
O=[N+]([O-])c1ccc2c(c1)C=C/C2=C/c1ccccc1 was read as ClpP mod 3.0%.
O=S1(=O)CCO[C@H]2CCCC[C@@H]2N1Cc1ccccc1 was read as ClpP mod -0.6%.
For COc1ccc(C(=O)N(Cc2ccco2)Cc2cccs2)cc1 the results were Pin1 inh -12.6%.
Screening CN(CC(=O)NCCCN1CCOCC1)S(=O)(=O)c1ccc(Cl)cc1 returned Pin1 inh -0.4%, a7 integrin act 7.5%, USP2a block -8.3%, IL-2 act -0.4 and ClpP mod 20µM*.
For Cc1noc(C)c1C(=O)NCc1ccccc1 the results were Pin1 inh -10.1%, a7 integrin act -1.4%, PKM2 activator 1.4%, USP2a block -0.1%, IL-2 act -0.7 and ClpP mod 31.6µM*.
For Cc1ccc(S(=O)(=O)N(CC(=O)NC2CC2)c2ccc(C)c(Cl)c2)cc1 the results were Pin1 inh 0.4%, a7 integrin act 0.0%, PKM2 activator 26.3%, USP2a block 0.6%, IL-2 act -0.7 and ClpP mod 15.8µM*.
Screening CCOC(=O)CNc1c(-c2ccc(F)cc2)nc2cnccn12 returned Pin1 inh -21.4%, a7 integrin act 40.6%, PKM2 activator 5.0%, USP2a block 2.4%, IL-2 act -1.3 and ClpP mod 25.1µM*.
For COc1ccc(C#Cc2c[nH]c(=O)c3cncnc23)cc1OC the results were Pin1 inh inconclusive and ClpP mod -0.2%.
Cc1noc(C)c1-c1ccc2ncnc(NCc3ccccc3Cl)c2c1 was read as Pin1 inh -1.8%.
CCOC(=O)c1sc2nc(CC(=O)OC)nc(NCc3ccco3)c2c1C was read as Pin1 inh inconclusive, a7 integrin act -6.5%, PKM2 activator inconclusive, USP2a block -1.3%, IL-2 act 3.1 and ClpP mod 28.2µM*.
`CCCN(C(=O)c1ccc(S(=O)(=O)N2CCCC2)cc1)C1CCS(=O)(=O)C1` (stereo unspecified) gave Pin1 inh -0.1%, a7 integrin act 5.01µM*, USP2a block 1.2%, IL-2 act -0.2 and ClpP mod -3.0%.
Screening O=C(CCCc1c[nH]c2ccccc12)N1CCOCC1 returned Pin1 inh -0.6%, a7 integrin act 19.2%, PKM2 activator -6.3%, USP2a block 0.1%, IL-2 act -0.9 and ClpP mod -9.4%.
Screening N/C(=N\OC(=O)c1ccc(=O)n(Cc2ccccc2)c1)c1ccccn1 returned Pin1 inh -0.9%, a7 integrin act inconclusive, PKM2 activator -2.5%, USP2a block 3.9%, IL-2 act -0.4 and ClpP mod 28.2µM*.
For Cc1ccc(-c2csc3nc(C)n(N)c(=O)c23)o1 the results were Pin1 inh -4.3%, a7 integrin act 8.0%, PKM2 activator 6.7%, USP2a block 1.0%, IL-2 act 1.0 and ClpP mod -9.0%.
CCCCCCCCCCCC1=C(O)C(=O)C=C(O)C1=O was read as Pin1 inh 28.2µM*, a7 integrin act -17.0%, IL-2 act 0.4 and ClpP mod inconclusive.
Screening NC(=O)C1CCN(c2nccc(-c3ccc4c(c3)OCCCO4)n2)CC1 returned Pin1 inh -0.4%.
